Here are results for one sequence from PMC7862700, “An all-to-all approach to the identification of sequence-specific readers for epigenetic DNA modifications on cytosine”.

Assay in all cases: DAPPL (digital affinity profiling via proximity ligation, sequencing); 10 mM Tris-HCl pH 7.5, 50 mM NaCl, 1 mM DTT, 4% glycerol, room temperature, 30 min; GST-TFs on glutathione beads, 16-mer random dsDNA library, 0.1% formaldehyde crosslink after washing; high values mean tight binding
One test has as its target T1, FEV (Homo sapiens, UniProt Q99581 1-238).
T1 sequence: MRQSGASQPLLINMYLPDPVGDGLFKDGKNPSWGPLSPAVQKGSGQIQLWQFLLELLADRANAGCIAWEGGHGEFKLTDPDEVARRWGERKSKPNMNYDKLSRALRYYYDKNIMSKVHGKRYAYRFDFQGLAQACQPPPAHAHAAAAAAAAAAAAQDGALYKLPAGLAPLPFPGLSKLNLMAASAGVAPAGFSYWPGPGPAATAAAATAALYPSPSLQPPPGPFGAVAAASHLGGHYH
As to conditions: protein: recombinant; tags: N-terminal GST; dsDNA, one strand shown. An outline of the steps: (§1)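 A tag-only sample was pooled with DNA-barcoded human transcription factors that had been expressed in yeast as GST fusions and captured on glutathione beads. The pools were incubated for 30 min at room temperature with 200 nmole of a random double-stranded 16-mer DNA library in Tris/NaCl/DTT/glycerol buffer, then washed, crosslinked with 0.1% formaldehyde, proximity-ligated (BsaI/T4 ligase, 1 h, 37 °C), PCR-amplified and sequenced on an Illumina NextSeq500. Binding signal is each hexamer's read frequency for a factor divided by its frequency for the tag-only sample.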

A further test has as its target ETV5 (Homo sapiens, UniProt P41161 1-510). The following applies: protein: recombinant; tags: N-terminal GST; dsDNA, one strand shown. An outline of the steps: as §1
The next test deals with HSF1 (Homo sapiens, UniProt Q00613 1-529). As to conditions: protein: recombinant; tags: N-terminal GST; chain copies: 3; dsDNA, one strand shown. An outline of the steps: as §1
HSF1, sequence (Q00613 whole entry): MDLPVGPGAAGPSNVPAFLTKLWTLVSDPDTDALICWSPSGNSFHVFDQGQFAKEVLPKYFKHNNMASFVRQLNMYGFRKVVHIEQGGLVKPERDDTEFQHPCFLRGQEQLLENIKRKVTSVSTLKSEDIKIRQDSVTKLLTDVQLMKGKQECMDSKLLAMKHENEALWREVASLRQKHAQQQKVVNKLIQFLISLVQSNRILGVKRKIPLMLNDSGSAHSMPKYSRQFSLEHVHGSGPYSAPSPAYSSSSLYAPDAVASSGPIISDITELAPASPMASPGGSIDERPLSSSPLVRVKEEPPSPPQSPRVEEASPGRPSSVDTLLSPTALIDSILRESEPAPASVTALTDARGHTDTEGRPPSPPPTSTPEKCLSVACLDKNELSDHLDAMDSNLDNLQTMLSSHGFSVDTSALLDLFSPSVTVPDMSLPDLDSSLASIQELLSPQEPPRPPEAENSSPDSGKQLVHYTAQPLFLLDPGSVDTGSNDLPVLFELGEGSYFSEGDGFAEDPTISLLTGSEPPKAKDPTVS
The target of a further test is T2, SPIC (Homo sapiens, UniProt Q8N5J4 1-248).
T2 sequence: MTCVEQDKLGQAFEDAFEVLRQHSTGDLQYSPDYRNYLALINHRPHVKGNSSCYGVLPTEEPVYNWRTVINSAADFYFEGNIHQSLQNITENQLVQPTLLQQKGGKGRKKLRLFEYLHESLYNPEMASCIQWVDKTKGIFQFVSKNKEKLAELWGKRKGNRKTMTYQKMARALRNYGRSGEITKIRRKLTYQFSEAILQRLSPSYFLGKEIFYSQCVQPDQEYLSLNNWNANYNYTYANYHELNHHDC
The following applies: protein: recombinant; tags: N-terminal GST; dsDNA, one strand shown. An outline of the steps: as §1

Another test concerns the target ELF4 (Homo sapiens, UniProt Q99607 1-663). As to conditions: protein: recombinant; tags: N-terminal GST; dsDNA, one strand shown. An outline of the steps: as §1
For a further test, the target named is T3, ELK4 (Homo sapiens, UniProt P28324-2 1-405).
T3 sequence: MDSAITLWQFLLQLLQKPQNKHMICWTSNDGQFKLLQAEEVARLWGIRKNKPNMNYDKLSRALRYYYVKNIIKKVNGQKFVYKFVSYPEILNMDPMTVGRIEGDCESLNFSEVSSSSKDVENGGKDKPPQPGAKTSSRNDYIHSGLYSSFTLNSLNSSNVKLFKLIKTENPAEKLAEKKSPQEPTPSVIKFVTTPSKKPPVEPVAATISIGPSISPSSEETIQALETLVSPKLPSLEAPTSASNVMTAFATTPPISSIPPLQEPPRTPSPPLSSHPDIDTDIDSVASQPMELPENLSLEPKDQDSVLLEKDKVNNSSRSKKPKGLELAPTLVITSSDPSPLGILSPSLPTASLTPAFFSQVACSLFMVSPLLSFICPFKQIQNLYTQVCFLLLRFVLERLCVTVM
The following applies: protein: recombinant; tags: N-terminal GST; dsDNA, one strand shown. An outline of the steps: as §1

For another test, the target named is T4, ETV2 (Homo sapiens, UniProt O00321 1-342).
T4 sequence: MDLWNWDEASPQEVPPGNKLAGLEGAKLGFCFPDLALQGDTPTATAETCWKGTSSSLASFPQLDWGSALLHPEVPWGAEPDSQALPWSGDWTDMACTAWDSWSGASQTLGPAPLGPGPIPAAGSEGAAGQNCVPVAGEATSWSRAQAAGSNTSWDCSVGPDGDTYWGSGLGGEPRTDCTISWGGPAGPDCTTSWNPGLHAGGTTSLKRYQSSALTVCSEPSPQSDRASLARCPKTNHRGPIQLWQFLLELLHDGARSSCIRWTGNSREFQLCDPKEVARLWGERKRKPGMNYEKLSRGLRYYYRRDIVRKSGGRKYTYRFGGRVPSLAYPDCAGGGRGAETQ
As to conditions: protein: recombinant; tags: N-terminal GST; dsDNA, one strand shown. An outline of the steps: as §1

In the next test the target is T5, ELF3 (Homo sapiens, UniProt P78545 1-371).
T5 sequence: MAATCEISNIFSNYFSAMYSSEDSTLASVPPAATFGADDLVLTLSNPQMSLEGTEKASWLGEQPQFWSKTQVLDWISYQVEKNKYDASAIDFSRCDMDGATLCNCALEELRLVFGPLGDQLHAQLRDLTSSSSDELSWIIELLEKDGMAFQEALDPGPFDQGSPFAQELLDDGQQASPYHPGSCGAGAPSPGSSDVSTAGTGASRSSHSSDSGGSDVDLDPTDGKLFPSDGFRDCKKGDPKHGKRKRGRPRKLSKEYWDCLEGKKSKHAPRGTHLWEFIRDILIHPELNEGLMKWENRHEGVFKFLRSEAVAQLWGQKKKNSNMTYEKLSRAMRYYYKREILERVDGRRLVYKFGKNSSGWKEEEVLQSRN
The following applies: protein: recombinant; tags: N-terminal GST; dsDNA, one strand shown. An outline of the steps: as §1

Another test concerns the target CRX (Homo sapiens, UniProt O43186 1-299). As to conditions: protein: recombinant; tags: N-terminal GST; dsDNA, one strand shown. An outline of the steps: as §1
The target in another test is ETV1 (Homo sapiens, UniProt P50549 1-477). As to conditions: protein: recombinant; tags: N-terminal GST; dsDNA, one strand shown. An outline of the steps: as §1
ETV1, sequence (P50549 whole entry): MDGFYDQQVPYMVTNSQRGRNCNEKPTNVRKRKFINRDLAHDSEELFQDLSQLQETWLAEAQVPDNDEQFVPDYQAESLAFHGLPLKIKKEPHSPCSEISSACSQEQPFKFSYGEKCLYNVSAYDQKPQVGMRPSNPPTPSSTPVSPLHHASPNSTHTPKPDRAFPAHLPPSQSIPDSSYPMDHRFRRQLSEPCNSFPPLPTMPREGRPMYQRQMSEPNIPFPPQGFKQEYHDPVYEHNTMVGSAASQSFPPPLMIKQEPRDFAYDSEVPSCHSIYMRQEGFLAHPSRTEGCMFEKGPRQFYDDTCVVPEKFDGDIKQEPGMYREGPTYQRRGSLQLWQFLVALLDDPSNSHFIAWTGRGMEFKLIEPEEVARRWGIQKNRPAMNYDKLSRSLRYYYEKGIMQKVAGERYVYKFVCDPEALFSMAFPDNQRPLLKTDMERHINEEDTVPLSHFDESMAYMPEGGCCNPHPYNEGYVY
In another test the target is T6, ERF (Homo sapiens, UniProt P50548 1-548).
T6 sequence: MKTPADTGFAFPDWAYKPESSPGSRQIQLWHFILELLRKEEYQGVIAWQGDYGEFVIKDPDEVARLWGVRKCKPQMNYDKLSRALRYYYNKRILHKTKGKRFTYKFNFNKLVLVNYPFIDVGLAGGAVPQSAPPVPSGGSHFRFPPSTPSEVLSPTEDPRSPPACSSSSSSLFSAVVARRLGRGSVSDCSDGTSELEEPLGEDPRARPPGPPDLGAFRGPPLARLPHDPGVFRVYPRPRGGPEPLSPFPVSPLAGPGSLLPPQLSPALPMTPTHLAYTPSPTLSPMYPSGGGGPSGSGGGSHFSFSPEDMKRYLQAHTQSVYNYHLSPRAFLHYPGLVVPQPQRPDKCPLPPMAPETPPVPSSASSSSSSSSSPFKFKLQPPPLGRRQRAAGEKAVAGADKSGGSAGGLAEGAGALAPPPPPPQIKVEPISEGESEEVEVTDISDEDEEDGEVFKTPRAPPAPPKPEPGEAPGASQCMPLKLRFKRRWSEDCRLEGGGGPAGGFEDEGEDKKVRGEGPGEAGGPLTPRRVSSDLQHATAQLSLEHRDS
The following applies: protein: recombinant; tags: N-terminal GST; dsDNA, one strand shown. An outline of the steps: as §1

A further test addresses T7, ETV3L (Homo sapiens, UniProt Q6ZN32 1-361).
T7 sequence: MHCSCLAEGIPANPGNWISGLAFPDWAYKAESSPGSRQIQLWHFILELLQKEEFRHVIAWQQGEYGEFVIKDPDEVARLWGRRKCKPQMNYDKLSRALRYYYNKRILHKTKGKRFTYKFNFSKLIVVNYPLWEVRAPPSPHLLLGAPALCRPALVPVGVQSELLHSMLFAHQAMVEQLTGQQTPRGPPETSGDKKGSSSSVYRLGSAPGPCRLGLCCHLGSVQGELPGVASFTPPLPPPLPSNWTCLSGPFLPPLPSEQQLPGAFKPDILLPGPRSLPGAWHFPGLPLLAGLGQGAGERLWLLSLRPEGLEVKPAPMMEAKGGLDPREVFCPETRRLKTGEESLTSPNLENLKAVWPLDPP
As to conditions: protein: recombinant; tags: N-terminal GST; dsDNA, one strand shown. An outline of the steps:
as §1

The target of the next test is T8, ETS2 (Homo sapiens, UniProt P15036 1-469).
T8 sequence: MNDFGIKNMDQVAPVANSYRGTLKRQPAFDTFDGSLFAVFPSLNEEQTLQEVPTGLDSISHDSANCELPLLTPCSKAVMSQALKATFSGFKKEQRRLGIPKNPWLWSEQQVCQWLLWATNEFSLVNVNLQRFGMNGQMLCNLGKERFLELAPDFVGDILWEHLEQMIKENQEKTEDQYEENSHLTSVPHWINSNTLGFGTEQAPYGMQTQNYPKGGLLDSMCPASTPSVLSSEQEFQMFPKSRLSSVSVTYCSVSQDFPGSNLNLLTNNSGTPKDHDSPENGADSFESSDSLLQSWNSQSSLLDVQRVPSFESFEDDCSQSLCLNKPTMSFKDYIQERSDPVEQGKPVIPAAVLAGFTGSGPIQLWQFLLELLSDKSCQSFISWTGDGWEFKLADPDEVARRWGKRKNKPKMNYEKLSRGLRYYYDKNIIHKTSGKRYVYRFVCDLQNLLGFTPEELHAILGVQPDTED
As to conditions: protein: recombinant; tags: N-terminal GST; dsDNA, one strand shown. An outline of the steps: as §1

The next test deals with T9, SPDEF (Homo sapiens, UniProt O95238 1-335).
T9 sequence: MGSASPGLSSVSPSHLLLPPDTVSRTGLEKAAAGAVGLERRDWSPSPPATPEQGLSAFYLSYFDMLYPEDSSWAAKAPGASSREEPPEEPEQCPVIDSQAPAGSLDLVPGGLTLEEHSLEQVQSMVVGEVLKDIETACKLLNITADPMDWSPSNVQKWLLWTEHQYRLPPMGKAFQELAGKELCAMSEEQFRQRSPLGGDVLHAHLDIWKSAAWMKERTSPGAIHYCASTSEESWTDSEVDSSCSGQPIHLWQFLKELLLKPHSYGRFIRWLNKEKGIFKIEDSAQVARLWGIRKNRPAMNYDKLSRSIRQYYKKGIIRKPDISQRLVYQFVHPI
The following applies: protein: recombinant; tags: N-terminal GST; dsDNA, one strand shown. An outline of the steps:
as §1

The target in another test is T10, ETV7 (Homo sapiens, UniProt Q9Y603 1-341).
T10 sequence: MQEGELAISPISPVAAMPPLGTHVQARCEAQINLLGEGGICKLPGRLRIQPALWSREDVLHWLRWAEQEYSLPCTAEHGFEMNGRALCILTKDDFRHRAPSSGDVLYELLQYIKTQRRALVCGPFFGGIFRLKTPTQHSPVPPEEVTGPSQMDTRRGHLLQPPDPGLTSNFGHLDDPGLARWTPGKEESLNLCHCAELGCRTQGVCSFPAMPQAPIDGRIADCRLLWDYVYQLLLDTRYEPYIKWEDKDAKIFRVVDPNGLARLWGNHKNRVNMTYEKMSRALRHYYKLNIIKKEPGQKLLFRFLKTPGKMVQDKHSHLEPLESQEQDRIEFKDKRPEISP
The following applies: protein: recombinant; tags: N-terminal GST; dsDNA, one strand shown. An outline of the steps:
as §1

The target in the next test is T11, ELF5 (Homo sapiens, UniProt Q9UKW6-2 1-255).
T11 sequence: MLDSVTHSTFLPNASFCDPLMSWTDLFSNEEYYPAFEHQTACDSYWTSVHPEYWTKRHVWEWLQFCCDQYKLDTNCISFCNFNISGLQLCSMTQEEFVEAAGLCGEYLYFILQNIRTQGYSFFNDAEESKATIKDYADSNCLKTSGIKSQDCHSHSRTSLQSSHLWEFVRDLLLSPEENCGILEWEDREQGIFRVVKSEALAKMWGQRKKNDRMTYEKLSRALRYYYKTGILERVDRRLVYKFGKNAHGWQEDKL
As to conditions: protein: recombinant; tags: N-terminal GST; dsDNA, one strand shown. An outline of the steps: as §1

A further test has as its target T12, ETV3 (Homo sapiens, UniProt P41162-2 1-143).
T12 sequence: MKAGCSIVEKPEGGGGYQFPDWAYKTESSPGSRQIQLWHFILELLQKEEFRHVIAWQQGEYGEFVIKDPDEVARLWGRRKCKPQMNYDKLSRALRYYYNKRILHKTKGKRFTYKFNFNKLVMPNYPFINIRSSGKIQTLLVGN
The following applies: protein: recombinant; tags: N-terminal GST; dsDNA, one strand shown. An outline of the steps:
as §1

A further test concerns the target ETV6 (Homo sapiens, UniProt P41212 1-452). As to conditions: protein: recombinant; tags: N-terminal GST; dsDNA, one strand shown. An outline of the steps:
as §1

CRX, sequence (O43186 whole entry): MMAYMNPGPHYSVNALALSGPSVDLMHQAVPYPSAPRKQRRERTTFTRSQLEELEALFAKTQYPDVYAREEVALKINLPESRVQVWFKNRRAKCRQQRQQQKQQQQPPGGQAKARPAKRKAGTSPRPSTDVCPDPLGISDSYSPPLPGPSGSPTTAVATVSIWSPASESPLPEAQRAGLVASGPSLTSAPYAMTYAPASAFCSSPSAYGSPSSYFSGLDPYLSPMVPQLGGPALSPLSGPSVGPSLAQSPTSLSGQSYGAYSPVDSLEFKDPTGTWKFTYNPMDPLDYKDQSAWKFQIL
ETV5, sequence (P41161 whole entry): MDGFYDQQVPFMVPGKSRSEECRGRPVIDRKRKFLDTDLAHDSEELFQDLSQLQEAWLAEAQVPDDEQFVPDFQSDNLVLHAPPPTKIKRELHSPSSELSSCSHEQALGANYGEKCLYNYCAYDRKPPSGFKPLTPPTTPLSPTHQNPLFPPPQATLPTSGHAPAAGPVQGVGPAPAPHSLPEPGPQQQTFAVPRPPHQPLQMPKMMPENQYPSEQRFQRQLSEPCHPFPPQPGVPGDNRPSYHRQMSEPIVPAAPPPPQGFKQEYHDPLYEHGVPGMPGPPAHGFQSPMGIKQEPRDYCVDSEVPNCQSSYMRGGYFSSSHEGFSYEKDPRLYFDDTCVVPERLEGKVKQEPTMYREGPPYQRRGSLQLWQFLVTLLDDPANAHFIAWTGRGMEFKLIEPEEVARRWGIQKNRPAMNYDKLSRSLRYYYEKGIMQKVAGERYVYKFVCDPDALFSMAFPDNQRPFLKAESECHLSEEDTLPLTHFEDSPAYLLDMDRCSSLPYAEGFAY
ETV6, sequence (P41212 whole entry): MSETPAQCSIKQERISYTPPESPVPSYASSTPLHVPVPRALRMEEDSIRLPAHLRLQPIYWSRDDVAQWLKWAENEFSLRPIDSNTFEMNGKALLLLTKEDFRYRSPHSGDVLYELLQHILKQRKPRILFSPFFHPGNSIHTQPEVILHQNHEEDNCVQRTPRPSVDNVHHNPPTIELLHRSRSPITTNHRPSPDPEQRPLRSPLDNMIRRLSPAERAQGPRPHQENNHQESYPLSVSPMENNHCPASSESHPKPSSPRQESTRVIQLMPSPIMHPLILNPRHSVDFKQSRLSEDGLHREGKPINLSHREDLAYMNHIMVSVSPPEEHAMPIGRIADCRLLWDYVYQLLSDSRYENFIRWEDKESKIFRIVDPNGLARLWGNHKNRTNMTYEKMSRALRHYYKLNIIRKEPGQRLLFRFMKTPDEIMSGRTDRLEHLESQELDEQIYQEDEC
ELF4, sequence (Q99607 whole entry): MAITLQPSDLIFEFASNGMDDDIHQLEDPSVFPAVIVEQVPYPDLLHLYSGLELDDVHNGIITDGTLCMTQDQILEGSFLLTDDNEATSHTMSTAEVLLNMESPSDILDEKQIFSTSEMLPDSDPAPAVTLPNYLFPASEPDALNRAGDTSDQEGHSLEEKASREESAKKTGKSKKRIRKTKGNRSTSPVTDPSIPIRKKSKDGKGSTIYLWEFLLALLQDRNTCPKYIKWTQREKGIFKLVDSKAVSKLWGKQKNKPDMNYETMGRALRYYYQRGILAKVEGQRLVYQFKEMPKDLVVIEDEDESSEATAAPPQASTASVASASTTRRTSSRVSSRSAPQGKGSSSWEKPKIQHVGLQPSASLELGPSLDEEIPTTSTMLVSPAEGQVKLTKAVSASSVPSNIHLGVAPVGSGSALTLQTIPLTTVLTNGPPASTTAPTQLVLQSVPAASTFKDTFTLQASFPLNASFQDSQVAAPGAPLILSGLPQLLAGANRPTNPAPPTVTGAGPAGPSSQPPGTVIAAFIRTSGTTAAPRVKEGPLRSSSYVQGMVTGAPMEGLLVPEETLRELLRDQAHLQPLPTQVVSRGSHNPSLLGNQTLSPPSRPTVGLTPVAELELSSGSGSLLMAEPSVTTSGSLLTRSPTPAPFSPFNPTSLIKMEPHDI

Turning to TTTCGT, the binding signal was 1.35 fold enrichment (6-mer frequency, TF over GST control) in the test with FEV; 1.41 fold enrichment (6-mer frequency, TF over GST control) with ETV5; 1.48 fold enrichment (6-mer frequency, TF over GST control) with HSF1; 1.36 fold enrichment (6-mer frequency, TF over GST control) with SPIC; 1.34 fold enrichment (6-mer frequency, TF over GST control) with ELF4; 1.49 fold enrichment (6-mer frequency, TF over GST control) with ELK4. Moreover, the binding signal in the test with ETV2 was 1.32 fold enrichment (6-mer frequency, TF over GST control); in the test with ELF3, 1.33 fold enrichment (6-mer frequency, TF over GST control); with CRX, 1.43 fold enrichment (6-mer frequency, TF over GST control); with ETV1, 1.38 fold enrichment (6-mer frequency, TF over GST control); with ERF it was 1.21 fold enrichment (6-mer frequency, TF over GST control); with ETV3L, 1.46 fold enrichment (6-mer frequency, TF over GST control). In addition, the binding signal is 1.37 fold enrichment (6-mer frequency, TF over GST control) with ETS2; 1.42 fold enrichment (6-mer frequency, TF over GST control) with SPDEF; 1.34 fold enrichment (6-mer frequency, TF over GST control) with ETV7; 1.33 fold enrichment (6-mer frequency, TF over GST control) in the test with ELF5; 1.4 fold enrichment (6-mer frequency, TF over GST control) with ETV3; 1.35 fold enrichment (6-mer frequency, TF over GST control) with ETV6.
